Shown are actives, neighbours in structure and some others; about 0.9% of the full set was active somewhere.
RXFP1 antag – qHTS Assay for Antagonists of the Relaxin Receptor RXFP1; 0.59% of 350,000 active; activity change, negative = inhibition, % at 57.5 µM; HEK293-RXFP1, relaxin-stimulated cAMP HTRF, 30 min; active compounds read low; Relaxin receptor 1 (Homo sapiens), Q9HBX9; AID 1259400, 2018;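 active means activity change of -60% or lower, but not beyond a set lower limit; inconclusive means change between -60% and -40%, or beyond the set limit; inactive means change above -40%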; further: on the % scale 0 is the no-effect control and ±100 the full control effect
Target sequence (Q9HBX9 whole entry, looked up): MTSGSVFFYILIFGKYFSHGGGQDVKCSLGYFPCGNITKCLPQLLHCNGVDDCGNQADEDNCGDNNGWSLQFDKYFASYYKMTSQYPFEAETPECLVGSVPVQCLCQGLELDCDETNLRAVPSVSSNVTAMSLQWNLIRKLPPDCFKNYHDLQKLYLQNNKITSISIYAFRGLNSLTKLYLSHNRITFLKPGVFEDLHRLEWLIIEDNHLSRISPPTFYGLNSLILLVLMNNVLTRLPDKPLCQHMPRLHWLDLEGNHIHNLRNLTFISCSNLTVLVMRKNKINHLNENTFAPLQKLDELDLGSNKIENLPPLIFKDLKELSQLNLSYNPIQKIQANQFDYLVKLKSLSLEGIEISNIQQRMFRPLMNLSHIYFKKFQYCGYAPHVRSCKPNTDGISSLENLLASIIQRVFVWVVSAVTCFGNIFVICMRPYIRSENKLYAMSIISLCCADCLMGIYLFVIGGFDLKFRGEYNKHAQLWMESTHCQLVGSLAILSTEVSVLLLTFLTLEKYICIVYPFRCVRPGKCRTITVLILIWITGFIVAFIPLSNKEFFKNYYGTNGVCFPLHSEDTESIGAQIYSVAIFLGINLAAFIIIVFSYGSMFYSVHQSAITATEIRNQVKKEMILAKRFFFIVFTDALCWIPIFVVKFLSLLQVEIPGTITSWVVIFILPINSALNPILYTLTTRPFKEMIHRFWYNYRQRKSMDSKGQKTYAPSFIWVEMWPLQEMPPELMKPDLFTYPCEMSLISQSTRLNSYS
gsp agonist – qHTS for Agonist of gsp, the Etiologic Mutation Responsible for Fibrous Dysplasia/McCune-Albright Syndrome: qHTS. gsp mutant cells, cAMP HTRF, 30 min. Potency, µM (series often up to 76.9 µM), without a hit: at the highest dose activation (cAMP increase), actives largely listed as activators. 0.13% of 340,000 active. AID 624287, 2012; active means well fitted activation curve with a large enough effect; inconclusive means small, poorly fitted or top-dose-only effect, or another doubt; inactive means no such curve, though single readings can be large or run the other way; cell line not stated here;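 further: phosphodiesterase inhibitor Ro 20-1724 added with compounds to block cAMP breakdown; potency means the concentration at half of the fitted maximal effect; nearly all actives have a fitted effect of over 60% in size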
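Cells in DMEM/10% FBS with G418 were pretreated with compounds in DMSO plus […] (300 uM stock) for 30 min at 37C. cAMP was measured by HTRF (cAMP-d2 plus anti-cAMP antibody-K) after 30 min at room temperature.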
gsp antagonist – qHTS for Antagonists of gsp, the Etiologic Mutation Responsible for Fibrous Dysplasia/McCune-Albright Syndrome: qHTS; AID 624288, 2012; gsp-mutant cells, cAMP HTRF, 30 min; Potency, µM (doses to about 76.9 µM), for inactives: at the highest dose activity change, negative = inhibition, hits mostly inhibitors; 0.4% of 340,000 active; calls by dose curve; cell line not stated here;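 further: intracellular cAMP measured with PDE inhibitor Ro 20-1724 present during compound exposure; potency means the concentration at half of the fitted maximal effect; on the % scale 0 is the no-effect control and ±100 the full control effect; nearly all actives have a fitted effect of over 65% in size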
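HTRF cAMP measurement after 30 min RT detection following 30 min, 37C compound treatment alongside […] (added as 300 uM solution) in G418-selected cells seeded at 2000/well and grown 16–24 h.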
RXFP1 agonist – qHTS Assay for Agonists of the Relaxin Receptor RXFP1 | Relaxin receptor 1 (Homo sapiens), Q9HBX9 | HEK293T-RXFP1 cAMP TR-FRET, 30 min; response scale: percent of porcine relaxin response, buffer zero | Potency, µM (doses to about 57.5 µM), inactives show top-dose activation, hits mostly activators | 0.3% of 370,000 active | AID 2676, 2010; active means well fitted activation curve with a large enough effect; inconclusive means small, poorly fitted or top-dose-only effect; further: potency means the concentration at half of the fitted maximal effect; on the % scale 0 is the no-effect control and ±100 the full control effect; nearly all actives have a fitted effect of over 60% in size
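cAMP rise read by TR-FRET after 30 min, 37C compound exposure (up to 58 uM) in RXFP1-transfected HEK293 cells with Ro 20174 present. EC50 from Hill-equation fits, with 29 nM porcine relaxin as 100% and buffer as basal.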
The depositor's hits bear a star; ? = inconclusive; . = no result given; ! = not confirmed by another sample; [ ] = remark or other dose.

SMILES	RXFP1 antag	gsp agonist	gsp antagonist	RXFP1 agonist
COc1ccc(-c2noc(-c3ccc(NC(C)c4ccccc4)c([N+](=O)[O-])c3)n2)cc1OC (configuration not stated)	.	.	.	-8.3%
CN(C)Cc1c(C(=O)N/N=C/c2cccc(OCc3ccccc3)c2)nnn1-c1nonc1N	-14.6	-43.1%	50.1µM*	1.5%
CCOC(=O)Cc1nnc2c(Nc3ccc(Cl)cc3)nc3nonc3n12	-14.4	5.7%	35.5µM*	0.8%
COc1ccc(C(=O)NC2CCCCCC2)cc1S(=O)(=O)N1CCCC1	-4.4	4.4%[15.4 µM]	11.2µM*	1.0%
Cc1cc(C)n(-c2cc(C(C)(C)C)nc3c(-c4ccccc4)cnn23)n1	-80.0*	7.5%[15.4 µM]	-27.3%	-1.0%
O=C(O)CCCCCN1C(=O)/C(=C\c2cn(-c3ccccc3)nc2-c2cccs2)SC1=S	4.1	-48.6%	35.5µM*	4.4%
Cc1ccc(C(C)C)c(OCc2ccc(C(=O)N/N=C/c3ccc(C(=O)O)cc3)cc2)c1	-68.5*	9.5%	-28.0%	0.0%
O=C(CSCc1ccccc1Cl)N1CCN(c2ccc(Cl)cc2)CC1	-11.7	.	.	2.3%
Cc1ccc2nc(Cl)c(C3CC(c4cccs4)=NN3S(C)(=O)=O)cc2c1 (configuration not stated)	2.6	12.7%	-22.6%	-0.6%
O=C(NC(Cc1c[nH]c2ccccc12)C(=O)Nc1ccc(OC(F)(F)F)cc1)c1cccs1 (configuration not stated)	-70.8*	-0.1%[15.4 µM]	4.5%	0.0%
CCc1cc2c(=O)n(-c3ccccc3)c(SCC(N)=O)nc2s1	-11.1	6.5%	7.08µM*	0.3%
CCN(CC)CCNC(=O)c1ccc(Cn2c(=O)c3cccn3c3cccnc32)cc1	-10.6	.	.	1.0%
O=S(=O)(Nc1ccc(Br)cc1)c1ccc2nc(-c3ccccc3)[nH]c2c1	.	.	.	-0.1%
COCCn1c(=S)[nH]c2cc(C(=O)N3CCc4ccccc4C3)ccc2c1=O	-66.1*	-5.2%[15.4 µM]	-9.8%	0.9%
Cc1ccc2nc(Nc3ccc(C)c(F)c3)c3nncn3c2c1	-3.0	.	.	3.1%
O=S(=O)(c1ccc(Br)cc1)N1CCCN(Cc2cccc(F)c2)CC1	-20.3	5.4%	-7.1%	0.3%
O=C(CSc1n[nH]c(=O)n1C1CC1)Nc1cc(Cl)ccc1Oc1ccccc1	-6.1	-3.3%	35.5µM*	0.0%
CC(=O)N1CCN(C(=O)c2cccc(S(=O)(=O)N3CCN(c4ccccc4)CC3)c2)CC1	0.3	?	-3.8%	0.9%
CCOc1ccc(CCNC(=O)CCCn2c(=O)c3cccn3c3cccnc32)cc1OCC	-95.6*!	-0.1%	?	?
COc1cccc(S(=O)(=O)Nc2ccc(C(=O)Nc3ccncc3)cc2)c1	.	-1.4%	-9.3%	-0.3%
CN(C)CCOC(c1ccccc1)c1ccc(Br)cc1 (configuration not stated)	-30.8	.	.	.
Cc1ccc(Cl)cc1N1CCN(C(=O)C(C)n2ncn3cccc3c2=O)CC1 (configuration not stated)	-0.8	-0.9%	-16.4%	28.2µM*!
O=C(NC12CC3CC(CC(C3)C1)C2)c1ccc(Br)o1	-110.2*	-15.9%	2.2%	-0.6%
O=C(NCC(c1ccco1)N1CCc2ccccc21)C(=O)Nc1ccccc1 (configuration not stated)	-66.0*	6.8%[15.4 µM]	1.7%	-0.2%
CC(=O)c1sc(C(C)(C)C)cc1NC(=O)CCC(=O)O	23.3	8.91µM*	13.7%	?
SMILES	RXFP1 antag	gsp agonist	gsp antagonist	RXFP1 agonist
CN(C)CCCNC(=S)NCC(c1ccc(Cl)cc1Cl)c1c[nH]c2ccccc12 (configuration not stated)	-60.6*	11.8%[15.4 µM]	9.2%	2.1%
COc1ccc(NC(=O)CC2C(=O)N(c3cccc(OC)c3)C(=O)N2Cc2cccnc2)cc1 (configuration not stated)	2.7	.	.	0.2%
CC(C)[C@@H]1CC[C@@H](C)C[C@H]1OC(=O)C[n+]1cc(-c2ccc(Cl)cc2)n2c1CCCCC2	-73.9*	10.8%[15.4 µM]	-6.6%	-0.5%
O=C(CN1CCCCC1)Nc1ccccc1	-9.6	-14.4%	15.0%	3.5%
Cc1cc(OC(C)C(=O)N2CCC(c3nc4ccccc4o3)CC2)ccc1Cl (configuration not stated)	-61.6*	.	.	-0.9%
Clc1ccc(CN2CCc3c([nH]c4ccccc34)C2)cc1Cl	-64.3*	-58.8%	-1.4%	0.5%
C=CCn1c(O)c(C2=c3ccccc3=NC2=O)c2ccccc21	-95.3*	-28.5%	11.0%	1.1%
Oc1ccccc1N=Nc1ccccc1O	-28.8	-7.0%	35.5µM*	2.8%
COc1ccc(N2CC(C(=O)Nc3ccccc3-c3nc(-c4ccc(C)cc4)no3)CC2=O)cc1 (configuration not stated)	0.3	.	.	0.3%
CCCCN(C)CCn1c(=S)[nH]c2cc(OCC)c(OCC)cc2c1=O	4.9	-68.2%	-6.8%	-1.3%
CCC(=O)NC(c1ccc([N+](=O)[O-])cc1)c1c(O)ccc2ccccc12 (configuration not stated)	-20.2	-67.0%	?	-1.0%
CCCS(=O)(=O)c1nc(S(=O)(=O)c2ccc(C)cc2)c(N2CC(C)OC(C)C2)s1 (configuration not stated)	16.6	?	-7.1%	25.0%
CCS(=O)(=O)c1nc(S(=O)(=O)c2ccc(C)cc2)c(N2CC(C)OC(C)C2)s1 (configuration not stated)	-14.5	?	4.4%	28.2µM*
COCCCNC(=O)CSc1nc2cc3c(cc2c(=O)n1CCCCCC(=O)NCc1ccc2c(c1)OCO2)OCO3	-3.1	.	.	2.2%
Cc1ccc(C(OCC(O)CNC(C)c2ccccc2)c2ccccc2)cc1 (configuration not stated)	-70.2*	9.4%[15.4 µM]	1.1%	2.1%
Cc1cc(C)nc(SCc2cc(=O)c(OC(=O)c3ccc(S(=O)(=O)N(C)C)cc3)co2)n1	.	-5.6%	-20.3%	0.8%
CNC(=O)NC(=O)CSc1nc(-c2cccs2)c(C#N)c(=O)[nH]1	43.3	?	0.2%	14.1µM*
COc1ccc(C(C[N+](=O)[O-])c2c(C)[nH]n(-c3ccccc3)c2=O)cc1 (configuration not stated)	-12.8	-8.6%	8.7%	1.2%
CN1c2ccsc2C(O)=C(C(=S)Nc2ccc(F)c(Cl)c2)S1(=O)=O	3.1	-23.3%	35.5µM*	0.8%
Cc1ccc(OC(F)F)c(NC(=O)Nc2cccc(C(F)(F)F)c2)c1	-30.1	-0.6%	35.5µM*	0.2%
O=C(NCCN1CCN(c2cccc(Cl)c2)CC1)c1ccc(CSc2nc3ccncc3[nH]2)cc1	-5.2	17.0%	31.6µM*	2.5%
CCOC(=O)c1ccc(NC(=O)c2ccc(C)c(S(=O)(=O)N3CCOCC3)c2)cc1	?	0.4%	28.2µM*	1.1%
CC(c1ccccc1)N1C(=O)c2ccc(C(=O)Nc3ccc(Br)cc3C(=O)O)cc2C1=O (configuration not stated)	-5.1	9.4%	35.5µM*	-3.0%
CCCCNc1nc(Oc2ccc(=O)n(C)n2)nc(N(C)C)n1	1.3	.	.	0.0%
CCOc1ccc(NC(=O)CSc2ncc3c(n2)-c2ccc(Cl)cc2N(Cc2ccccc2)S3(=O)=O)cc1	-4.2	.	.	11.2µM*
